An excerpt weighted towards active compounds, which were near 3.1% of everything screened.
IkB signaling = IkB pathway inhibition in ABC-DLBCL cells; ABC-DLBCL IkBa-CBG/CBR dual luciferase ratio, 4 h; response scale: scaled: untreated 0%, proteasome inhibitor 100%; Potency, µM (titrated, usually from 57.1 µM), for the others: top-dose IkBa stabilization activation; 0.04% of 110,000 active; active = well fitted curve in the direction sought with a large enough effect in the signal ratio, not every such curve was filed as active; inconclusive = small, poorly fitted or top-dose-only effect, or a change in a side signal; the % refers to the signal ratio;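 also: the direction sought is a rising ratio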
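Luminescence ratio of IκBα-fused green versus native red beetle luciferase in OCI-Ly3 cells, 4 h post-doxycycline with compound; red signal alone, scaled from basal (0%) to zero light (-100%), flagged nonspecific or cytotoxic effects.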
p53ts 32C kill = p53ts cell cytotoxicity, permissive temperature; H1299-p53A138V at 32C, ATP luminescence viability, 24 h; Potency, µM (series often up to 46.1 µM), for inactives: top-dose activity change, negative = cytotoxicity, hits mostly cytotoxic; 0.93% of 130,000 active;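 also: 0% = DMSO and -100% = full killing by reference compound; nearly all actives have a fitted effect of over 55% in size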
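ATP-content luminescence (ATPlite) read-out after 24 h compound exposure at 32C in H1299-p53A138V cells (600/well). Tested up to 46 uM. Normalized to DMSO (0%) and 100 uM tamoxifen (100% killing); Hill-fit AC50.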
HEK293 cAMP cs = counter-screen for TSHR agonists: cAMP increase in parental HEK293; parental HEK293 CNG cAMP sensor, membrane potential fluorescence; Potency, µM (top dose mostly 57.1 µM), for the others: top-dose activation, actives largely listed as activators; 2.5% of 73,000 active; AID 938; also: % of control where 0% means no effect; nearly all actives have a fitted effect of over 55% in size
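Parental HEK 293 cells stably expressing a modified CNG channel (no TSHR) report cAMP rise as membrane depolarization. Membrane potential dye with 100 uM RO 20-1724 was loaded for 60 min at room temperature, then compound added for 30 min; fluorescence read at 590 nm.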
TSHR ag = TSH receptor (human) agonism; HEK293-CNG-TSHR cells (CNG channel as cAMP sensor), membrane potential dye, cAMP; P16473; Potency, µM (series often up to 57.1 µM), inactives show top-dose activation, hits mostly activators; AID 926; 0.48% of 73,000 active; active = well fitted activation curve with a large enough effect in the main read-out, with a control signal flat, not every such curve was filed as active; inconclusive = small, poorly fitted or top-dose-only effect, or a change in a side signal; inactive = no such curve, though single readings can be large or run the other way; % of control where 0% means no effect;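 also: the control signal comes from parental cells without the receptor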
Target sequence (P16473 whole entry, looked up): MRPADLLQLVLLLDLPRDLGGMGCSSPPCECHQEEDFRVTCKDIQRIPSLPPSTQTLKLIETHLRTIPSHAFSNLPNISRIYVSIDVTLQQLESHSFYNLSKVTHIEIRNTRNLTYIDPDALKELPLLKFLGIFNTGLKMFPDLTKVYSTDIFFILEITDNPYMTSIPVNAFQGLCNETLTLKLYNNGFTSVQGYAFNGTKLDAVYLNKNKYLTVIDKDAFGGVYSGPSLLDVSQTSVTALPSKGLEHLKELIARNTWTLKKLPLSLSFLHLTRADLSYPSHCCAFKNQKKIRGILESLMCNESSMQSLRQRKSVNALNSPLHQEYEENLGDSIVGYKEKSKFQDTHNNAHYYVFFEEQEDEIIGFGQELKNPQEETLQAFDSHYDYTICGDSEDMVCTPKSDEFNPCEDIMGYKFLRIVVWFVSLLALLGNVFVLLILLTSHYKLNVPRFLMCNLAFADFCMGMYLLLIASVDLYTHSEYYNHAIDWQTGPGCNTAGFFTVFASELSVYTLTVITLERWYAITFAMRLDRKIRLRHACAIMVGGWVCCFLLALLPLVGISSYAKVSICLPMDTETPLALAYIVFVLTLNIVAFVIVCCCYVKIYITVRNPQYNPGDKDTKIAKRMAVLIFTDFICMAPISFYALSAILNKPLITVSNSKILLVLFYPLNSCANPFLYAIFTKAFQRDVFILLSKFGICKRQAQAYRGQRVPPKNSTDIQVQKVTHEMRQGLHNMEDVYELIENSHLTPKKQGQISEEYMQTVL
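HEK 293 cells stably expressing TSHR and a cAMP-gated CNG channel; parental CNG-only cells as counterscreen. Cells preloaded 60 min with membrane potential dye plus 100 uM RO 20-1724, then compound 30 min; fluorescence read at 590 nm.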
Imprint erasure = genomic imprint erasure induction. mouse ES Peg3-LacZ reporter, beta-gal luminescence, 40 h. Potency, µM (doses to about 60.7 µM), for the others: at the highest dose activity change, positive = activation, most hits filed as activators. 0.02% of 110,000 active
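Readout: BetaGlo luminescence (5 min, room temp) for LacZ from the normally silent maternal Peg3 allele in female Peg3LacZ-Neo ES cells. Cells 300/well, 40 h, 37C, 5% CO2. Data normalized per plate to negative controls.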
p53ts 39C kill = kills p53ts cells at the nonpermissive temperature. H1299-p53A138V viability at 39C, ATP luminescence, 24 h. Potency, µM (top dose mostly 46.1 µM), for inactives: at the top dose activity change, negative = cell killing, usual class: cytotoxic. 1.5% of 130,000 active; also: % is scaled to controls: 0 for no effect and ±100 for the full control effect; nearly all actives have a fitted effect of over 55% in size
* hit, by the source's call; u = inconclusive; x = no result given; [ ] = another dose, or the depositor's remark. Unless noted, calls follow the shape of the dose curve; as a rule, active = well fitted curve in the direction sought with a large enough effect; inconclusive = small, poorly fitted or top-dose-only effect, or another doubt; inactive = no such curve, though single readings can be large; an effect the other way counts as inactive or inconclusive. Potency is read from the fitted curve at half-maximal effect.

SMILES	IkB signaling	p53ts 32C kill	HEK293 cAMP cs	TSHR ag	Imprint erasure	p53ts 39C kill
CCOC(=O)Cn1c(CN2CC(C)OC(C)C2)nc2c1c(=O)n(C)c(=O)n2C (stereo not drawn)	7%	31%	26%	4µM*	-1%	13%
CC(C)(C)CC(C)(C)c1ccc(O)c(C[N+](C)(C)[O-])c1	1%[11.4 µM]	-5%[9.22 µM]	-1%[11.4 µM]	2%[11.4 µM]	-18%[10.9 µM]	-5%[9.22 µM]
O=c1n(-c2ccccc2)c(=O)n2n1CC[C@H]1/C(=N\OC[C@@H](O)COCc3ccco3)[C@H]3O[C@@H]3[C@@H](O)[C@@H]12	x	7%[9.22 µM]	-4%[11.4 µM]	-5%[11.4 µM]	x	1%[9.22 µM]
O=C(Nc1ccc(Cl)cc1C(=O)O)c1ccc2c(c1)C(=O)N(Cc1ccco1)C2=O	u	5%	-19%	-14%	-7%	8%
COc1ccc(S(=O)(=O)Nc2ccc3c(c2)sc(=O)n3C)cc1Cl	u	-20%	x	x	-6%[10.9 µM]	u
c1cncc(-c2nccc(NCc3cccs3)n2)c1	3%[11.4 µM]	-2%	14%	8%	u	-14%
Cc1cc(C)c2oc(-c3cccc(NC(=O)c4cc5ccccc5o4)c3)nc2c1	1%	11%	x	x	-3%[10.9 µM]	-8%
COc1ccc(-c2cc(C(=O)Oc3ccc(C)c(C)c3)c3ccccc3n2)cc1	6%	-15%	x	x	-8%[10.9 µM]	-18%
COC(=O)[C@@H](NC(=O)c1cc(-c2ccccc2)nc2ccccc12)c1ccccc1	-4%	x	3.2µM*	u	x	x
Cc1ccc(N(C(=O)Cn2nnc3ccccc32)C(C(=O)NCc2ccco2)c2ccc(C)o2)cc1 (stereo not drawn)	13%	15%	u	u	x	10%
CO[C@@H]1/C=C\CC(=O)N[C@@H](C)C(=O)OC[C@H](NS(=O)(=O)c2ccc(C)cc2)[C@H](C)/C=C\CC(=O)OC[C@H]1C	x	3%[9.22 µM]	-8%[11.4 µM]	-5%[11.4 µM]	x	9%[9.22 µM]
COC(=O)c1cc(COc2ccc3oc(C)c(C(=O)OC)c3c2)c(C)o1	u	2%	16µM*	u	-18%	-13%
COc1ccc(C(=O)Nc2cc(OC)nc(OC)n2)cc1	x	16µM*	x	x	x	10µM*
O=C(COc1ccccc1C(=O)c1cnn(-c2ccccc2)c1)Nc1ccccc1	x	11µM*	x	x	x	u
COc1ccc(CNC(=O)Nc2cccc(C)c2)cc1	1%	-8%	14%	-6%	-39%	-16%
O=C(NCc1cccc(F)c1)c1ccc(NC(=O)c2nsc3ccccc23)cc1	u	11µM*	x	x	7%[10.9 µM]	10µM*
CN(C)C(=O)c1ccc(-c2nc(Nc3ccc(F)cc3)c3ccccc3n2)cc1	-7%[11.4 µM]	u	16%	32µM*	-21%	u
Cc1cc(C)cc(NS(=O)(=O)c2ccc3[nH]cc(C(=O)NCc4ccco4)c(=O)c3c2)c1	u	u	-10%	-6%	-26%	2µM*
Cc1coc2c1c(C)cc1oc(=O)cc(C)c12	-1%	5%	x	x	1%[10.9 µM]	1%
CCN(CC)S(=O)(=O)c1cccc(-c2nnc(SC(C)C#N)n2Cc2ccccc2)c1 (stereo not drawn)	0%	-5%	25µM*	u	-7%	-9%
CCOc1ccc(-c2oc3cc(Cl)ccc3c(=O)c2O)cc1OC	-5%	-15%	x	x	6%[10.9 µM]	7.9µM*
CCOC(=O)C1(N(CC)CC)Sc2cc(C)ccc2NC1=O (stereo not drawn)	5%	-18%	u	u	-30%	16µM*
CCC(=O)Nc1nonc1-c1nc2ccccc2n1CC(C)C	0%	7%	25µM*	u	-4%	3%
CCC1CCCCN1CCCNC(=O)c1cc2c(Cl)nc3ccc(C)cc3c2s1 (stereo not drawn)	-5%	-14%	x	x	-16%[10.9 µM]	13µM*
CCOC(=O)c1c(C2CCN(C(=O)OCC)CC2)nc2ccccn12	1%	25%	0.32µM*	u	-23%	6%
SMILES	IkB signaling	p53ts 32C kill	HEK293 cAMP cs	TSHR ag	Imprint erasure	p53ts 39C kill
COc1ccc(NC(=O)c2ccc3c(=O)n4nc(Nc5ccccc5C)sc4nc3c2)cc1	-1%	-29%	x	x	-9%[10.9 µM]	-22%
Cc1cccc(-c2nnc(SCC#N)n2-c2ccccc2)c1	0%	7%	14%	13%	-14%	-4%
O=C(Nc1cn(-c2ccccc2)nc1-c1cccs1)c1ccco1	0%	-3%	32µM*	u	-11%	-11%
C=CCc1c(C)nc2nc(SCC(=O)Nc3cccc(Cl)c3)nn2c1C	u	-7%	x	x	13%[10.9 µM]	u
CN(C)Cc1ccc(C(C)(C)C)cc1-c1cc(C(C)(C)C)ccc1CN(C)C	2%[11.4 µM]	8%[9.22 µM]	1%[11.4 µM]	0%[11.4 µM]	5%[10.9 µM]	14%[9.22 µM]
CCOc1ccc(NC(=O)c2sc3nc4c(cc3c2N)CCCCCC4)cc1	-1%	u	x	x	-8%[10.9 µM]	13µM*
CC(C)C[C@@H](CC(=O)N[C@H](CC(=O)N[C@@H]1CCCC[C@H]1C(=O)N[C@H](CC(=O)N[C@@H](CCC(=O)O)CC(=O)O)CC(C)C)C(C)C)NC(=O)[C@@H]1CCCC[C@H]1N	2%	x	16%	8%	x	x
Cc1occc1-c1nc(-c2ccncc2)no1	1%	-7%	7%	x	-63%	-2%
Cc1onc(-c2ccccc2)c1C(N)=O	u	4%	-9%	0%	-4%	9%
Cc1ccc(CN2CCCn3nc(C(=O)NCCC(C)C)cc3C2=O)cc1	-3%	2%	x	x	-6%[10.9 µM]	12%
Cc1onc(-c2ccccc2Cl)c1C(=O)Nc1cccc2nsnc12	0%	-1%	32µM*	u	-9%	-1%
COc1cc2c(cc1OC)CN(C(=O)C(C)(C)C)CC2	-1%	-1%	-5%	11%	-2%	1%
CCOc1cc(S(=O)(=O)n2c(C)nc3ccccc32)ccc1F	-1%	-11%	u	u	-38%	22%
COC(=O)c1cc(COc2ccc3ccc(=O)oc3c2)c(C)o1	-3%	1%	11%	25%	-41%	-2%
CCN(CC)CCC[C@H](C)Nc1c2ccc(Cl)cc2nc2ccc(OC)cc12	u	5µM*	-16%[25.6 µM]	-60%[25.6 µM]	-10%[16.8 µM]	10µM*
COCCn1c(=O)c(CCc2ccccc2)nc2cnc(Oc3ccc(OC)cc3)nc21	4%[11.4 µM]	-4%	u	u	u	12%
CC1(Cc2cn(CCC#N)c3ccccc23)OCCO1	4%	-7%	15%	16µM*	-7%	1%
